Only some compounds are listed: those with a hit (about 2.2% of all), similar ones and a draw of the others.
Abeta yeast res – qHTS for compounds that reverse cellular toxicity of Amyloid beta (A-beta) peptide in yeast: Primary Screen | AID 1347071, 2019 | hit rate 0.063% among 410,000 | Potency, µM (series often up to 46.1 µM), usual class: activators | yeast expressing A-beta42, growth rescue, OD600, 48 h; response scale: 0% DMSO, 100% iron-clioquinol control; also: nearly all actives have a fitted effect of over 55% in size
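Yeast growth medium received pinned compounds, then yeast cells expressing toxic A-beta were added; plates incubated at 30 C for 48 hr. Growth read as absorbance at 600 nm, normalized to DMSO and equimolar FeCl3 plus clioquinol controls.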
TDP43 rescue – qHTS of TDP-43 Inhibitors | hit rate 1.8% among 410,000 | AID 652104, 2013 | Potency, µM (series often up to 46.1 µM), without a hit: at the top dose growth rescue (activation), usual class: activators | TDP-43 expressing yeast growth rescue, BacTiter-Glo, 24 h; also: % of control where 0% means no effect; nearly all actives have a fitted effect of over 50% in size
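Galactose-induced TDP-43 yeast, OD600=0.02, compound pinned; 24 hr, 30 deg C; BacTiter-Glo luminescence for growth. Inhibitors of TDP-43 toxicity read as activators.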
aSyn yeast inh – qHTS of alpha-syn Inhibitors | Yeast expressing alpha-synuclein, growth rescue, BacTiter-Glo, 24 h | Potency, µM (highest dose often 46.1 µM), for inactives: top-dose growth rescue (activation), actives largely listed as activators | hit rate 0.14% among 370,000 | AID 652106, 2013; also: % of control where 0% means no effect; nearly all actives have a fitted effect of over 65% in size
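Readout is rescue of growth in alpha-synuclein-expressing yeast, so inhibitors of toxicity appear as activators. Growth after 24 hr at 30 deg C in galactose medium is quantified by luminescence.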
FUS yeast rescue – qHTS for Suppressors of FUS Proteinopathy: Primary screen using FUS-linked yeast assay | Potency, µM (series often up to 76.6 µM), usual class: activators | S. cerevisiae FUS-expressing, growth rescue, OD600, 24 h | AID 1347120, 2019 | hit rate 0.24% among 390,000;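 also: plate controls were DMSO vehicle for no effect and reference control for full effect; nearly all actives have a fitted effect of over 55% in size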
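Compound concentration series was pinned onto galactose-induced FUS-expressing yeast seeded at OD 0.005. Plates sat 24hr at 30C; absorbance at 600 nm gave growth. DMSO served as background control.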
Mito fusion yeast – qHTS Assay for Small Molecule Inhibitors of Mitochondrial Division or Activators of Mitochondrial Fusion; AID 485298, 2010; S. cerevisiae fusion-defective mutant growth rescue, CellTiterGlo 48 h; hit rate 0.23% among 320,000; Potency, µM (titrated, usually from 46.1 µM), inactives show at the top dose growth rescue (activation), most hits filed as activators; also: % of control where 0% means no effect; nearly all actives have a fitted effect of over 45% in size
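Temperature-sensitive fusion-defective S. cerevisiae (e.g. fzo1-1, mgm1-5) were grown with compound in YPEG medium (3% ethanol, 3% glycerol) for 48 hours at 37C. Growth rescue was measured as viability by CellTiterGlo luminescence after 10 minutes at ambient.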
Numbers without * were called inactive; i = inactive; ? = inconclusive; · = no result shown; [ ] = another dose, or the depositor's remark. Calls follow the shape of the dose curve; as a rule, active = well fitted curve in the direction sought with a large enough effect; inconclusive = small, poorly fitted or top-dose-only effect, or another doubt; inactive = no such curve, though single readings can be large; an effect the other way counts as inactive or inconclusive. Potency is read from the fitted curve at half-maximal effect.

SMILES | Abeta yeast res | TDP43 rescue | aSyn yeast inh | FUS yeast rescue | Mito fusion yeast
CC(C)(C)c1ccc(C(=O)NNC(=S)NC(=O)c2cccnc2)cc1 | i | ? | 11µM* | ? | -47%
CCC(C(=O)c1ccc2ncccc2c1)c1ccccc1 (stereo not given) | i | 14µM* | 8% | i | ?
CC(=O)c1cccc(OCC(=O)Nc2cc(S(=O)(=O)N3CCOCC3)ccc2N2CCCC2)c1 | i | 1% | -10% | i | -6%
Cc1ccc(C)c(NC(=O)C2CCN(S(=O)(=O)c3ccc4c(c3)NC(=O)CO4)CC2)c1 | i | -19% | -2% | ? | 0%
COc1ccc(NS(=O)(=O)c2ccc3c(c2)NC(=O)CO3)c(OC)c1 | i | -16% | -3% | i | -3%
O=C(Nc1ccc(N2CCN(C(=O)c3cccs3)CC2)cc1)c1ccc(Br)o1 | i | 25µM* | 9% | i | ?
COc1ccc(NC(=O)N2CCN(S(=O)(=O)c3ccc4c(ccn4C)c3)CC2)c(OC)c1 | i | 0% | 2% | 13µM* | ·
C=C1CC2(CC(c3ccccc3)OC(c3ccccc3)C2)OC1=O (stereo not given) | i | 10µM* | 6% | · | ·
COc1ccc(/C(N)=N/OC(=O)c2cccc([N+](=O)[O-])c2C)cc1 | i | 7.1µM* | -3% | i | 0%
Cc1ccc(S(=O)(=O)N2CCOC23CCN(C(=O)c2ccccc2Br)CC3)cc1 | · | 16µM* | 5% | i | -13%
COC(=O)C(Cc1c[nH]c2ccccc12)NC(=O)COc1cccc(C)c1 (stereo not given) | i | 3% | · | i | ·
Cc1ccc(Cl)cc1-n1ncc2c(NCc3ccc(F)cc3)ncnc21 | i | 20µM* | · | i | ·
c1ccc(Cc2ccc(OCCn3cncn3)cc2)cc1 | i | ? | 3% | i | 3%
O=C(Nc1cccn(Cc2c(Cl)cccc2Cl)c1=O)c1c(Cl)cccc1Cl | i | 10µM* | -7% | i | -14%
O=C(COC(=O)CCC(=O)c1ccc(Cl)cc1)NCc1ccc(F)cc1 | i | 14µM* | 2% | i | ·
COc1ccc(-c2cccc(NC(=O)COc3ccc(Cl)cc3)c2)nn1 | i | 11µM* | -11% | i | ?
Cn1cnc([N+](=O)[O-])c1NC(C)(C)C | i | 2% | -4% | i | -2%
Oc1ccc(-c2csc(Nc3ccccn3)n2)cc1 | i | ? | -14% | i | -4%
COc1ccc2c(c1)C1=NN(/C(C)=C/C(C)=O)C(c3cccc(F)c3)C1CC2 (stereo not given) | i | ? | 5% | i | 18µM*
CC(=O)c1cc(-c2ccc(Oc3ccccc3)cc2)c(=O)n2c1CCC2 | · | · | · | i | ·
Cc1ccc(NC(=O)CCS(=O)(=O)c2ccccc2)cc1C | · | · | · | i | ·
Cc1ccc(Nc2ccc(C(=O)O)cc2[N+](=O)[O-])cc1 | i | 2.8µM* | 1% | i | ?
Cc1ccc(OCc2nc3ccccc3n2C(C)C(=O)Nc2c(C)cccc2C)cc1 (stereo not given) | i | 25µM* | 14% | i | ·
COc1cccc(Nc2ccc3cc(S(=O)(=O)N4CCC(C)CC4)ccc3n2)c1 | i | 13µM* | · | i | ·
COc1cc(S(=O)(=O)NCc2ccccc2)ccc1Br | i | 13µM* | 3% | · | 0%
SMILES | Abeta yeast res | TDP43 rescue | aSyn yeast inh | FUS yeast rescue | Mito fusion yeast
O=C1CC(N2CCN(c3ccc(Cl)cc3)CC2)C(=O)N1c1ccc(F)cc1 (stereo not given) | ? | 0% | 9% | i | -5%
CCCCOc1ccc(C(=O)NN2CCOCC2)cc1 | i | -21% | 11% | i | ·
CC1(C(=O)NS(=O)(=O)c2ccccc2OC(F)(F)F)CCN1C(=O)Cc1ccccc1 (stereo not given) | i | 12% | -6% | i | ·
COC(=O)COc1ccc2c(=O)c(-c3ccccc3)coc2c1 | i | 1% | -2% | i | -3%
CCCN1CNc2c(c(=O)[nH]c(=S)n2CCc2cccc(OC)c2)C1 | · | · | -3% | · | ·
CC1(C)CC2CC(C)(CN2C(=O)COC(=O)c2ccc(O)cc2O)C1 (stereo not given) | 10µM* | 19% | -11% | i | ·
CCCC(=O)Oc1c(Sc2ccc(C)cc2)c(C)nn1-c1ccccc1 | i | 11µM* | · | i | ·
CN(C)c1ccc(C(O)c2cc3ccccc3s2)cc1 (stereo not given) | ? | 16% | 14µM* | i | ·
Cc1ccccc1NCc1ccc(O)c2ncccc12 | i | -14% | -7% | i | -1%
Cc1ccc2[nH]c(-c3cccc(N)c3)cc2c1 | i | 22µM* | 12% | ? | -4%
CC(C)CN(CCNC(=O)c1cc(-c2ccc(Cl)s2)nc2ccccc12)CC(C)C | i | 10% | · | i | ·
Cc1onc(-c2ccccc2)c1C(=O)N/N=C/C(Br)=C/c1ccccc1 | i | 18µM* | ? | · | ?
CCOC(=O)CCCCCC(=O)Nc1ccc2c(c1)C(=O)N([C@@H](C)CO)C[C@H](C)[C@H](CN(C)C(=O)Nc1ccc(F)cc1)OCCCC[C@H](C)O2 | i | 27% | 0% | 22µM* | ·
COc1ccc(-c2cc(C)nc3c(-c4ccc(OC)c(OC)c4)c(C)nn23)cc1 | i | 3% | · | i | ·
O=C(O)c1ccc(Nc2ccc(Cl)c(Cl)c2)c([N+](=O)[O-])c1 | i | 19% | 2% | i | 14µM*
Cc1ccc(CS(=O)(=O)c2ncc(Cl)c(C(=O)Nc3nc4ccc(C)cc4s3)n2)cc1 | i | ? | · | i | ·
CN(C)c1cccc(NC(=O)C2Cc3c(-c4ccccc4Oc4ccccc4)ccnc3O2)c1 (stereo not given) | i | 22% | -1% | 25µM* | ·
C=CCn1cccc(C(=O)Nc2ccc(SC)cc2)c1=O | i | 0% | 3% | i | ?
Cc1ccc(-c2cc(C(=O)N3CCCCC3)c3ccccc3n2)cc1C | i | 13% | -16% | i | -33%
COc1ccc(NC(=O)c2sc3nc4n(c(=O)c3c2C)CCC4)cc1Cl | i | -2% | · | i | ·
COC(=O)[C@]12C[C@H](CC(=O)N3CCN(C(=O)c4ccco4)CC3)C(=O)N(Cc3cccc4ccccc34)C1=C[C@H](C1CCCC1)O[C@@H]2C | · | · | · | 16µM* | ·
COc1ccc(C(=O)OC(C)C(=O)NC(C)CCc2ccccc2)c(OC)c1 (stereo not given) | i | -34% | 4% | i | 11µM*
O=C(c1ccco1)N(Cc1cccnc1)c1nc2c(F)cccc2s1 | i | 17% | · | i | ·
N=C1C=CC(=C(c2ccc(N)cc2)c2ccc(N)cc2)C=C1 | i | -53% | -47% | · | ·

Screens (PubChem)
